Screening data deposited in PubChem BioAssay by several laboratories.
FGF22 binding = FGF22 (human) thermal shift binding; Q9HCT0; hit rate 1.5% among 340,000; activity (Tm shift, normalised), % at 9.99 µM; AID 651658; recombinant FGF22 thermal shift, SYPRO orange fluorescence; percent of sucrose octasulfate shift, DMSO zero;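 active = mean Tm shift, scaled 0 neutral to 100 positive control, at about 1.3% or above, every replicate too, limit read from the data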
SMARCA2 act = increases SMARCA2 function in MMTV reporter cells; AID 652017; hit rate 1% among 370,000; activation, % at 9.1 µM; MG213 cells, MMTV-luciferase reporter, dexamethasone, overnight; in the data active = activation above about 7.8%
MITF act = increases MITF-driven TRPM1 promoter luciferase signal | SK-MEL-5 TRPM1-promoter luciferase, 24 h; % of positive control, neutral wells = 0 | activation, % at 12.5 µM | hit rate 0.75% among 300,000 | AID 588334;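 active = mean activation of at least 80% with every replicate also reaching 80%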
Wnt act = activates Wnt/beta-catenin signaling in a reporter cell assay | activation, % at 9.35 µM | activator, plate reader | AID 743398 | hit rate 1.2% among 300,000; in the data active = activation above about 30%, passing the limit was not always enough
esBAF inh = blocks esBAF chromatin remodeling in mouse ES cells. Bmi1-luciferase knock-in reporter, 24 h; 100% = twice the neutral-well signal. reporter increase, % at 12.5 µM. hit rate 2% among 350,000; in the data active = activation above about 40%;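 note: a rise in the Bmi1 reporter signal indicates esBAF inhibition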
AF4-AF9 inh = MLL-AF4/AF9 protein interaction inhibition. P42568. AlphaScreen, biotin-AF4 peptide binding to FLAG-AF9. inhibition, % at 10 µM. hit rate 0.47% among 350,000;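 active = every replicate reaching a set inhibition limit, whatever the replicate mean, cut at about 25% in these data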
Target sequence (P42568 whole entry, looked up): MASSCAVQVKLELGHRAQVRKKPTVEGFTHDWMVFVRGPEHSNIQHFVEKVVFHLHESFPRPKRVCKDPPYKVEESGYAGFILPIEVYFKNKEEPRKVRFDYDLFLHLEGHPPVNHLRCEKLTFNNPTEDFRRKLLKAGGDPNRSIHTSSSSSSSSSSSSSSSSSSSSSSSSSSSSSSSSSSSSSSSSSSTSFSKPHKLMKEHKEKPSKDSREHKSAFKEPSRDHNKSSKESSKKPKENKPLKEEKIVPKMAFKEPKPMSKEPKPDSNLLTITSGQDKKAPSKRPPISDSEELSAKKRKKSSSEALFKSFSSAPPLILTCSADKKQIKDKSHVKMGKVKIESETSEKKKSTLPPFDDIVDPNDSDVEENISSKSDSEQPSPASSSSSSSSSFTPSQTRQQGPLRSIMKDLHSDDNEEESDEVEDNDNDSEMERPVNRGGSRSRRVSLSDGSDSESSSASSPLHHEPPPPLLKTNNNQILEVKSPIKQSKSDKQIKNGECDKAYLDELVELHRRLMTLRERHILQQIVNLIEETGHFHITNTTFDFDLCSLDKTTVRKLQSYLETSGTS
SMARCA2 conf = SMARCA2 activation, confirmation screen. shares compounds with SMARCA2 act. MG213 cells, MMTV-luciferase with dexamethasone, luminescence, overnight; MG213 cells expressing E1A, Rb sequestered; DMSO wells 0%, reference activator 100%. activation, % at 9.1 µM. hit rate 30% among 3,500;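 active = activation above its plate's cutoff, the mean activation of tested wells plus 3 SD, cut at about 7.9% in these data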
GAL4-VP16 Luc = counter-screen for SMARCA2 activators: GAL4-VP16 luciferase reporter activation; hit rate 41% among 3,500; AID 686939; activation, % at 9.1 µM; HEK293 GAL4-VP16 pG5luc reporter, luciferase luminescence; scaled: DMSO wells 0%, SAHA wells 100%; shares compounds with SMARCA2 act;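 active = activation above the solvent-only control well mean plus 3 SD, averaged across control plates, cut at about 5.2% in these data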
Hits are given with their value; i = inactive; ? = inconclusive; nt = not tested or not shown. Only some compounds are listed: those with a hit (about 4.3% of all), similar ones and a draw of the others.

SMILES	FGF22 binding	SMARCA2 act	MITF act	Wnt act	esBAF inh	AF4-AF9 inh	SMARCA2 conf	GAL4-VP16 Luc
O=C(Nc1ccccc1)NC1CCCCCCC1	i	12	nt	i	nt	i	i	i
C[C@@H]1COc2cc(Br)ccc2S(=O)(=O)N1Cc1cn(Cc2ccc(F)cc2)nn1	nt	i	nt	nt	nt	nt	nt	nt
CCOC(=O)c1c[nH]c2ccc3ccccc3c2c1=O	i	i	nt	i	i	i	nt	nt
COc1ccc(-c2cn3cc(C(F)(F)F)cc(Cl)c3n2)cc1	i	12.2	i	i	nt	i	i	10.6
O=C(c1cc2ccccc2o1)N1CCN(C/C=C/c2ccccc2)CC1	i	i	i	i	i	i	nt	nt
O=C(COc1ccc2c(c1)oc(=O)c1ccccc12)N[C@@H](Cc1ccccc1)C(=O)O	i	i	i	i	i	i	nt	nt
COc1ccc(OCC(O)CN2CCC(CN3C(=O)c4cccc5cccc(c45)C3=O)CC2)cc1 (stereo not drawn)	i	11.3	i	i	nt	i	i	i
C[C@H](CO)N1C[C@H](C)[C@@H](CN(C)Cc2ccc3c(c2)OCO3)Oc2ccc(NC(=O)Cn3cnnn3)cc2CC1=O	i	nt	nt	nt	i	i	nt	nt
CCOc1ccc(CCNC(=O)COC(=O)c2cccc(N(C)C)c2)cc1OCC	i	8.1	i	50.6	53.5	i	i	8.7
O=C(CCSCc1ccccc1F)N1CCN(c2ccccn2)CC1	i	12	i	i	nt	i	i	5.7
Cc1ccc(/C=C/c2nc3ccccc3c(=O)[nH]2)cc1	i	8.7	i	i	i	i	9.6	5.8
O=C(NCc1ccccc1Cl)c1cc(=O)[nH]c2ccccc12	i	8.4	i	i	i	i	i	i
O=c1cc(-c2ccc(O)c(O)c2)oc2ccc3ccccc3c12	nt	8.2	i	i	nt	i	i	5.2
O=C(/C=C/c1ccco1)Nc1cccnc1Cl	i	9.3	nt	36.3	i	i	i	6.8
CCN(CC)CCn1c2ccccc2c2nc3ccccc3nc21	i	34.2	nt	i	78.1	i	110.5	i
C[C@@H]1CN([C@@H](C)CO)C(=O)c2c(c3ccccc3n2C)-c2ccccc2CO[C@H]1CN(C)Cc1ccccc1C(F)(F)F	i	nt	nt	nt	nt	nt	nt	nt
CCCC(=O)Nc1ccc2c(c1)C(=O)N(C)C[C@H](OC)[C@H](C)CN(Cc1nccs1)[C@H](C)CO2	i	nt	nt	nt	i	i	nt	nt
CCOC(=O)c1cc2sccc2n1CC(=O)C(C)(C)C	i	10	i	i	nt	i	i	i
C[C@@H]1CN([C@@H](C)CO)C(=O)c2cc(Br)cnc2O[C@H]1CN(C)C(=O)c1ccccn1	i	nt	nt	nt	i	i	nt	nt
O=C(NCCN1CCC(Cc2ccccc2)CC1)C1CCCN(S(=O)(=O)c2cccs2)C1 (stereo not drawn)	nt	i	nt	nt	nt	nt	nt	nt
COc1cc(/C=C2\CC/C(=C\c3cc(OC)c(O)c(OC)c3)C2=O)cc(OC)c1O	i	11	i	i	nt	i	34	i
COc1ccc(CCNC(=O)c2cccn2C)cc1	i	8.3	i	i	50	i	i	9.7
Cc1ccc(NC(=O)c2oc3ccccc3c2C)nc1	i	i	i	?	nt	i	nt	nt
C[C@H](CO)N1C[C@H](C)[C@H](CN(C)S(=O)(=O)c2ccc(F)cc2)OCCCC[C@H](C)Oc2ccc(NS(=O)(=O)c3cn(C)cn3)cc2C1=O	i	nt	nt	nt	i	i	nt	nt
O=C(Nc1ccc2c(c1)[C@@H]1C[C@@H](CC(=O)N3CCOCC3)O[C@H](CO)[C@@H]1O2)NC1CCCC1	i	nt	nt	nt	i	i	nt	nt
SMILES	FGF22 binding	SMARCA2 act	MITF act	Wnt act	esBAF inh	AF4-AF9 inh	SMARCA2 conf	GAL4-VP16 Luc
NC(=S)NN=C1CCCCCCCCC1	i	i	i	i	nt	i	nt	nt
C(=N\N1CCN(Cc2ccccc2)CC1)/c1ccc(-c2ccccc2)cc1	i	i	i	i	nt	i	nt	nt
CC(C)N1C(=O)S/C(=C\c2ccc(-c3ccc(Cl)c(C(=O)O)c3)o2)C1=O	i	15	nt	i	48	i	12	13
COc1ccc(-c2nc(-c3ccc(C(=O)O)cc3)no2)cc1	i	8.4	i	i	i	i	8.4	14.8
CC=Cc1ccc2n(c1=O)C[C@@H]1[C@@H](CO)[C@H](C(=O)N(C)C)N(CC3CCCCC3)[C@H]21 (mixture of isomers)	i	nt	nt	nt	i	i	nt	nt
CC(=O)c1ccc(OCc2cc(C(=O)NC(C)c3cnn(C)c3)no2)cc1 (stereo not drawn)	i	i	i	i	i	i	nt	nt
Nc1cc(C2CCCC2)nn1-c1ccccc1	nt	9.0	i	nt	i	nt	18	i
CC(=O)Nc1ccc2c(c1)CCc1ccccc1-2	i	i	i	i	i	i	nt	nt
O=C(Cc1ccncc1)N1CC(=O)N2[C@H](C1)[C@@H](c1ccc(Br)cc1)[C@@H]2CO	nt	nt	nt	nt	nt	i	nt	nt
CNC(=O)C[C@H]1CC[C@H]2[C@@H](COc3ccc(NC(=O)NCc4ccccc4)cc3C(=O)N2C)O1	i	nt	nt	nt	i	nt	nt	nt
O=C(NNCc1ccccc1)c1ccccn1	i	14.6	i	35.6	i	i	i	16.1
CN(C)CC(=O)N1CCCCN2[C@H](CO)[C@H](c3ccc(-c4cccnc4)cc3)[C@H]2C1	i	nt	nt	nt	nt	i	nt	nt
CCOC(=O)CCSc1nc(C)c2cc(OC)ccc2n1	nt	10.4	i	nt	i	nt	9.0	11.1
CCCC#Cc1cnc2c(c1)C(=O)N([C@H](C)CO)C[C@H](C)[C@@H](CN(C)C(=O)NC1CCCC1)O2	i	nt	nt	nt	i	i	nt	nt
O=C(Nc1ccccc1Br)C1CCN(C(=O)Cc2ccccc2)CC1	nt	9.0	i	i	nt	nt	i	i
Cc1ccc(NC(=O)C2CCCN(S(=O)(=O)c3ccc4[nH]c(=O)ccc4c3)C2)cc1C (stereo not drawn)	i	i	i	i	i	i	nt	nt
COc1ccc(S(=O)(=O)NC(N)=NCCc2ccc(OC)c(OC)c2)cc1	i	10	nt	i	nt	i	i	i
CN(C)CCN(C(=O)/C=C/c1cccs1)c1nc2c(F)cc(F)cc2s1	nt	23	i	i	nt	nt	23	i
N#C[C@@H]1[C@@H](c2ccc(C#CC3CCCCC3)cc2)[C@H](CO)N1C(=O)c1cccc(F)c1	i	nt	nt	nt	i	i	nt	nt
CC(COc1ccc(C(C)C)cc1)NC(=O)c1ccc(Br)o1 (stereo not drawn)	i	10.3	i	i	i	i	i	i
COc1ccc(-c2cc(NC=O)c3ncc(-c4ccc(OC)c(OC)c4)n3c2)cc1OC	i	13.3	nt	i	i	i	15.1	8.6
C[C@H](CO)N1C[C@H](C)[C@H](CN(C)C(=O)NC2CCCC2)Oc2ncc(-c3cccnc3)cc2C1=O	i	nt	nt	nt	i	i	nt	nt
CN[C@H]1C[C@H]2c3cc(-c4ccccc4C)ccc3CCN2C[C@H]1[C@H](C)O	nt	9.6	nt	nt	nt	nt	i	i
CN1[C@@H]2c3ccc(-c4ccc(F)cc4)c(=O)n3C[C@@H]2[C@@H](CO)[C@@H]1C(=O)NCc1ccccn1	i	nt	nt	nt	i	i	nt	nt
